# Bioassay records deposited in PubChem by National Center for Advancing Translational Sciences (NCATS).
# p53ts 32C kill: p53ts cell cytotoxicity, permissive temperature. 130,000 tested, 0.93% active. H1299-p53A138V at 32C, ATP luminescence viability, 24 h. AID 924. Potency, µM (top dose mostly 46.1 µM), inactives show at the highest dose activity change, negative = cytotoxicity, usual class: cytotoxic;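 further: 0% = DMSO and -100% = full killing by reference compound; nearly all actives have a fitted effect of over 55% in size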
#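 ATP-content luminescence (ATPlite) read-out after 24 h compound exposure at 32C in H1299-p53A138V cells (600/well). Tested up to 46 uM. Normalized to DMSO (0%) and 100 uM tamoxifen (100% killing); Hill-fit AC50.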
# Peg3 imprint: inducers of genomic imprint erasure in mouse ES cells; mouse ES Peg3-LacZ reporter, beta-gal luminescence, 40 h; Potency, µM (titrated, usually from 60.7 µM), for the others: at the highest dose activity change, positive = activation, hits mostly activators; 110,000 tested, 0.02% active; AID 1948
#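 Readout: BetaGlo luminescence (5 min, room temp) for LacZ from the normally silent maternal Peg3 allele in female Peg3LacZ-Neo ES cells. Cells 300/well, 40 h, 37C, 5% CO2. Data normalized per plate to negative controls.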
# IkB signaling: inhibitors of IkB signaling in ABC-DLBCL cells. ABC-DLBCL IkBa-CBG/CBR dual luciferase ratio, 4 h; response scale: scaled: untreated 0%, proteasome inhibitor 100%. Potency, µM (titrated, usually from 57.1 µM), for the others: at the highest dose IkBa stabilization activation. 110,000 tested, 0.04% active; active means well fitted curve in the direction sought with a large enough effect in the signal ratio, not every such curve was filed as active; inconclusive means small, poorly fitted or top-dose-only effect, or a change in a side signal; the % refers to the signal ratio;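 further: the direction sought is a rising ratio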
#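 Luminescence ratio of IκBα-fused green versus native red beetle luciferase in OCI-Ly3 cells, 4 h post-doxycycline with compound; red signal alone, scaled from basal (0%) to zero light (-100%), flagged nonspecific or cytotoxic effects.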
# p53ts 39C kill: p53ts cell cytotoxicity, nonpermissive temperature; H1299-p53A138V viability at 39C, ATP luminescence, 24 h; Potency, µM (titrated, usually from 46.1 µM), for the others: at the top dose activity change, negative = cell killing, actives largely listed as cytotoxic; 130,000 tested, 1.5% active; further: on the % scale 0 is the no-effect control and ±100 the full control effect; nearly all actives have a fitted effect of over 55% in size
# * hit, by the source's call; i = inactive; ? = inconclusive; . = not tested or not shown; [ ] = dose if it differs, or a comment. The list is not random: actives were taken first. Their share in the collection is about 1.7%. Unless noted, the call rests on the fitted dose curve; in most records, active means well fitted curve in the direction sought with a large enough effect; inconclusive means small, poorly fitted or top-dose-only effect, or another doubt; inactive means no such curve, though single readings can be large; an effect the other way counts as inactive or inconclusive. Potency means the concentration at half of the fitted maximal effect.
SMILES,p53ts 32C kill,Peg3 imprint,IkB signaling,p53ts 39C kill
CCOCCCN(Cc1ccco1)S(=O)(=O)c1cc2c(cc1Cl)NC(=O)CO2,11.3%,4.0%[10.9 µM],-1.3%,0.6%
O=C(Nc1cc2ccc(O)cc2oc1=O)c1ccccc1,?,-57.4%[10.9 µM],i,7.94µM*
CCOC(=O)Cn1nc(-c2ccccc2)c2cnc3ccc(OCC)cc3c21,-5.7%,-16.1%[10.9 µM],1.1%,-3.5%
Nc1ccc(-c2nc3ccccc3[nH]2)cc1,10µM*,-85.7%,16.1%,?
OCCN(CCO)c1ncnc2nc[nH]c12,3.6%[9.22 µM],-13.5%[10.9 µM],0.1%[11.4 µM],11.1%[9.22 µM]
Cc1cn2c(=O)cc(COC(=O)c3cccc(NC(=O)c4ccc(C(C)(C)C)cc4)c3)nc2s1,2.51µM*,-14.6%[10.9 µM],?,3.16µM*
CCCCN(CC)CCCNC(=O)c1ccc2c(c1)N(Cc1ccc(C)cc1)C(=O)c1ccccc1S2,?,-8.7%[10.9 µM],-0.4%,12.6µM*
Cc1cccc(-n2ncc3c(NC(C)C)ncnc32)c1,12.6µM*,-34.1%,?,15.8µM*
O=C1CSC2(C(=O)N(Cc3ccccc3)c3ccccc32)N1c1ccc(Cl)cc1 (centres undefined),14.6%,-4.0%[10.9 µM],8.7%,22.0%
Cc1nc2c(c(C)c1CCC(=O)NCc1ccc(F)cc1)c(=O)n(C)c(=O)n2C,1.3%,-5.6%[10.9 µM],?,-16.7%
COc1ccc2c(c1)c1c(c(=O)n(Cc3ccccc3)c(=O)n1Cc1ccc(C)cc1)n2C,15.0%,4.8%[10.9 µM],-0.7%,-8.0%
COc1ccc2c(c1)CCc1c(C(=O)Nc3c(C)nn(Cc4ccc(Cl)c(Cl)c4)c3C)noc1-2,-2.5%,-12.9%[10.9 µM],7.6%,-5.3%
Cc1ccc(-c2nc3ccccc3[nH]2)cc1NC(=O)COc1ccccc1[N+](=O)[O-],15.8µM*,-15.1%[10.9 µM],?,7.94µM*
Cc1ccccc1Nc1nn2c(=O)c3ccc(C(=O)NCc4cccs4)cc3nc2s1,-14.6%,4.9%[10.9 µM],?,-8.1%
COCCN=C1OC(=O)N2C(=O)C3=C4C(C[C@H]5C(=O)N(c6ccccc6)C(=O)[C@H]5[C@H]4[C@@]12Cc1ccccc1)[C@H]1C(=O)N(c2ccccc2)C(=O)[C@H]1[C@H]3C (some centres undefined),-1.5%,-12.2%,.,4.9%
CCc1ccc(NCc2cc3ccc(OC)cc3n(CC(=O)Nc3ccccc3C)c2=O)cc1,-3.3%,-3.7%[10.9 µM],-0.2%,?
O=C(CCc1nc2cccnc2n1Cc1cccs1)Nc1cccc(C(F)(F)F)c1,-14.7%,-14.0%[10.9 µM],-2.9%,-8.0%
CCN(CC)CCCNC(=O)CCCn1c(=O)[nH]c2ccc(Br)cc2c1=O,3.8%,4.9%[10.9 µM],2.2%,-8.3%
CCc1ccccc1Nc1nn2c(=O)c3ccc(C(=O)NCc4ccccc4OC)cc3nc2s1,-11.4%,14.3%[10.9 µM],?,5.2%
COc1cc(C2c3c(oc4ccccc4c3=O)C(=O)N2c2ccccn2)cc(OC)c1OC (centres undefined),-1.4%,-3.8%[10.9 µM],0.4%,6.5%
CCN(CCNC(=O)C1CCN(Cc2nc(-c3ccc(Cl)cc3)oc2C)CC1)c1ccccc1,25.1µM*,-28.3%,?,?
c1ccc(-c2csc(-c3nc4ccccc4[nH]3)n2)cc1,7.94µM*,-35.6%,.,15.8µM*
CC(C)Cn1nc(NC(=O)c2cccc(Cl)c2)c2cc3ccccc3nc21,-24.1%,-8.0%[10.9 µM],?,12.6µM*
COc1cccc(-n2c(SCC(=O)Nc3cccc(Cl)c3)nc3c(oc4ccccc43)c2=O)c1,7.9%,3.9%[10.9 µM],?,-11.5%
O=C(Nc1ccc(C(F)(F)F)cc1)C(Cc1ccccc1)n1cccc1 (centres undefined),-10.0%,-10.2%[10.9 µM],?,20µM*
SMILES,p53ts 32C kill,Peg3 imprint,IkB signaling,p53ts 39C kill
CC1Cc2ccccc2N1S(=O)(=O)c1nnc(NC(=O)c2ccccc2Br)s1 (centres undefined),-15.8%,-12.3%[10.9 µM],-1.4%,?
CC(C)(C)c1ccc(C(=O)Nc2ccc(C(=O)OCc3cc(=O)n4ccsc4n3)cc2)cc1,15.8µM*,-9.1%[10.9 µM],?,15.8µM*
COc1ccc(C(=O)Nc2nc3ccccc3[nH]2)cc1OC,?,-41.0%,?,?
O=C(Nc1cc(Cl)cc(Cl)c1)c1ccc(F)c(S(=O)(=O)NC2CCCCC2)c1,?,14.9%[10.9 µM],?,25.1µM*
COCCn1c(C)cc(C(=O)CSc2ccc(NC(C)=O)cc2)c1C,?,-35.3%,0.9%,12.6µM*
c1cnc2c(c1)ccc1cccnc12,?,-53.6%,0.6%[11.4 µM],3.16µM*
COc1ccc(CNC(=O)c2cc3oc4ccccc4c3n2C)cc1OC,?,-7.8%[10.9 µM],?,-25.3%
COc1ccc(/C=C/C(=O)c2cccs2)cc1OC,12.6µM*,5.2%,.,15.8µM*
CCCCN1C(=O)c2[nH]nc(-c3ccccc3O)c2C1c1ccc(C(C)(C)C)cc1 (centres undefined),?,24.8%[10.9 µM],?,12.6µM*
CCN(CC)S(=O)(=O)c1ccc(-c2csc(=Nc3cccc(C(F)(F)F)c3)n2Cc2ccc3c(c2)OCO3)cc1,-1.1%,-12.4%[10.9 µM],?,45.1%
Cc1cc2nc(-c3ccc(SCC(=O)N4CCOCC4)nc3)[nH]c2cc1C,6.31µM*,-27.1%,?,7.94µM*
Cc1ccc(-n2ncc(C(=O)N3CCN(C4CCCCC4)CC3)c2C2CCN(C(=O)OC(C)(C)C)CC2)cc1,1.2%,-4.5%[10.9 µM],?,-4.4%
COc1ccc(CNS(=O)(=O)c2cc(C(=O)Nc3cc(Cl)cc(Cl)c3)ccc2F)cc1,3.3%,-6.4%[10.9 µM],?,?
Cc1ccc(C)c(Nc2cc(C(=O)NCCCN(C)C3CCCCC3)c3ccccc3n2)c1,-9.1%,-12.3%[10.9 µM],?,?
COC(=O)c1cccc(NC(=O)c2nsc3ccccc23)c1,2.51µM*,-74.2%[10.9 µM],6.2%,6.31µM*
Cc1ccc(-n2ncc3c(N(C)C)ncnc32)cc1Cl,?,-28.0%[10.9 µM],-2.1%,7.94µM*
CCCCN(C)CCCNC(=O)c1cc(-c2ccc(Br)s2)nc2ccccc12,-10.6%,-7.3%[10.9 µM],-5.1%,12.6µM*
COc1ccc(C(=O)Nc2cc(C)on2)cc1,7.94µM*,-69.2%,3.2%,6.31µM*
CCc1ccc(C(=O)c2cn(CC(=O)Nc3ccc4c(c3)OCO4)c3ccc(Cl)cc3c2=O)cc1,-28.2%,-20.9%[10.9 µM],1.1%,12.6µM*
Cc1ccc(-c2nc3cc(C)ccc3o2)cc1,10µM*,-30.6%,?,?
Cc1cccc(CSCc2ccc(C(=O)NCCc3ccccc3)o2)c1,4.2%,-16.3%[10.9 µM],?,-21.2%
O=C(CCS(=O)(=O)c1nc(-c2cccs2)cc(C(F)(F)F)n1)Nc1cc(Br)ccc1O,?,-33.1%[10.9 µM],?,7.94µM*
Cc1ccc(-c2noc(-c3ccccc3Br)n2)cc1,12.6µM*,-49.6%,6.7%,10µM*
CCCCCN=Cc1c(C)[nH]n(-c2nc3ccccc3s2)c1=O,1µM*,-96.6%,?,0.794µM*
Cc1ccc2nc(-c3ccccn3)oc2c1,3.16µM*,-90.6%,1.3%,5.01µM*
SMILES,p53ts 32C kill,Peg3 imprint,IkB signaling,p53ts 39C kill
CN(C)c1ccc(-c2nccc(NCc3cccs3)n2)cc1,7.94µM*,-32.4%,12.7%[11.4 µM],5.01µM*
CCC(=O)NC(c1ccccc1OC)c1ccc2cccnc2c1O (centres undefined),-2.3%,.,.,-18.3%
CCc1cccc(NC(=O)Cn2c(=O)n(CCC(=O)NCc3ccccc3Cl)c(=O)c3sccc32)c1,?,-4.9%[10.9 µM],?,12.6µM*
CCOc1ccc(-n2c(SCc3ccc(C(=O)OC)o3)nc3c([nH]c4ccccc43)c2=O)cc1,5.6%,-6.8%[10.9 µM],0.3%,9.1%
COC(=O)c1ccc(C(NC(=O)OCc2ccccc2)/C(F)=C/[C@@H](C)C(=O)NCc2ccc(OC)c(OC)c2)cc1 (some centres undefined),?,-15.1%,.,12.6µM*
CC(=O)Nc1cccc(NC(=O)c2cc3ccccc3o2)c1,12.6µM*,-83.6%,?,6.31µM*
